# PubChem BioAssay AID504602 (National Center for Advancing Translational Sciences (NCATS), 2011)
# Results filed as inconclusive are left out. Active and inactive are the calls of the source. Calls follow the shape of the dose curve; as a rule, active = well fitted curve in the direction sought with a large enough effect; inconclusive = small, poorly fitted or top-dose-only effect, or effect the other way, or another doubt; inactive = no such curve, though single readings can be large or run the other way.
# Experiment: Quantitative high throughput screen to test cell viability of anti-malarial compounds targeting the delayed death phenotype
# From the text: The biochemical processes that make this organelle essential for erythrocytic stage parasites are not well understood. However, antibiotics, such as azithromycin and tetracycline, which target the apicoplast translational machinery, have a potent antimalarial effect. […] We have developed a cell-based assay that measures parasite growth based on the expression of an integrated copy of a firefly luciferase reporter. To detect small molecules that cause this 'delayed death' phenotype, erythrocytes infected with the luciferase-expressing parasites were incubated with compounds for either one or two generations, corresponding to 48 and 96 hours, respectively. Compounds that inhibit parasite growth in the second generation, but not the first, should be enriched in antimalarials that target the apicoplast. Growth inhibition is detected by a decrease in luciferase activity. The goal of this counterscreen is to measure the cytoxoxicity (against HepG2 cell line) of a set of anti-malarial compounds that target the delayed death pheonotype as identified by the qHTS assay that inhibit the development of the apicoplast in the malarial parasite Plasmodium falciparum. NIH Molecular Libraries Probe Production Network [MLPCN] […]
# Cells were plated at a density of 2000 cells/well/5uL in 1536 well white tissue culture plate with culture medium. […] Luminescence was measured using ViewLux (1 second, slow, 2X).
smiles,measurement,value
C[C@@H]1CN([C@@H](C)CO)C(=O)c2cc(NC(=O)Nc3ccccc3)ccc2O[C@@H](C)CCCCO[C@H]1CN(C)C(=O)Oc1ccccc1,outcome,inactive
